The sequences below were run against IFT52 (assay: pooled miR-30 sensor sort-seq; sequence = guide strand). Conditions: shRNA.
Further: reference of the scale not given here.

Sequence | sensor-assay potency score (higher = more potent)
TATTCTTCTAGTAAAAAGTTAA | -1.44
TAATCCACAGTTTTACTCCATT | -1.37
TTCTTCAGTACACTTATTGGTA | -0.369

The sequences below were run against IGFBP3 in the same assay as above. Conditions: shRNA.

Sequence | sensor-assay potency score (higher = more potent)
TACTTATCCACACACCAGCAGA | -1.2
TTTCTTATAAAATCCCTTCTTG | -0.488
TTGATGATGATTATCTTTGAAT | -0.974
TAGCATTTCCTGGAGCTGGCGG | -0.626
TATCTGTGCTCTGAGACTCGTA | -0.405
TTCTTGATGATGATTATCTTTG | -1.16
TATCTTTGAATGGAGGGGGTGG | -0.842
TTTCTTGATGATGATTATCTTT | -1
TCGTAGTCAACTTTGTAGCGCT | -0.259
TTTAGCATGCCCTTTCTTGATG | -1.17
TAGTCAACTTTGTAGCGCTGGC | -0.23
ATCTGTGCTCTGAGACTCGTAG | -0.551

What follows are sequences tested against IGFBP7 in the same assay as above. Conditions: shRNA.

Sequence | sensor-assay potency score (higher = more potent)
TTTATTTTGTATTTCTCTGTGT | 0.392
TAGTCTTGATGTGTGATCTTTA | -0.24
TATAACTAAAGTGTTAGTGGAT | 0.0715
TATGGAAGGACCTTGCTCGCAG | 0.0924
TTTTTGCTGATGCTGAAGCCTG | -1.34
TATTTCTCTGTGTAAAACCAGT | -0.876
ATATTCTCCAGCATCTTCCTTA | 0.0623
TGTCCTTTGAACTCCATAGTGA | -0.0168
TCCATGACTACTTTTAACCATG | -1.58
TTATTTTGTATTTCTCTGTGTA | 0.738
TTGCACACGCACACGCCGCTTA | -0.533
TAGAGGAGATACCAGCACCCAG | -1.77

These sequences were tested against IGLL1 in the same assay as above. Conditions: shRNA.

Sequence | sensor-assay potency score (higher = more potent)
TCACCGTCAAGATTCCCGGATA | -1.01
TTGTTGTTGCTCTGTTTGGAGG | -1.19
TACTTGTTGTTGCTCTGTTTGG | -0.977
TACCACGGCCAGACCCAGCAGC | -0.916
TTGGGCTGACTTAAAACGGTGA | -0.209
TGGACCGGCTGCTTCCTCCAGG | -1.11
AGACACACCAGTGTAGCCTTGT | -0.487
TGAGACACACCAGTGTAGCCTT | 0.221
TAGCCTTGTTGGCTTGGAGCTC | -0.995
TGCTCTGCGATGCAGCTGTTGG | -1.49
TCAGGTAGCTGCTGGCCGCGTA | -0.554
TGCAGCTGTTGGGCGCAGCAGG | -1.51
